Compound activity from PubChem BioAssay.
LASV entry inh – inhibitors of Lassa virus binding or cell entry; Lassa virus pseudotype entry inhibition, cell reporter; Potency, µM (titrated, usually from 37.9 µM), usual class: inhibitors; 300,000 compounds, 1.2% hits; calls by dose curve; tested in HEK293 cells; note: nearly all actives have a fitted effect of over 50% in size
FMDV inh – foot and mouth disease virus antiviral activity. AID 1159524. 410,000 compounds, 1.2% hits. Potency, µM (top dose mostly 57.9 µM), usual class: inhibitors. FMDV antiviral cell-based qHTS; calls by dose curve; tested in HEK293T cells; note: read-out not given here; nearly all actives have a fitted effect of over 45% in size
HCMV inh – human cytomegalovirus inhibition; HFF cells, HCMV-luciferase reporter, 72 h; active compounds read low; activity change, negative = inhibition, % at 57.5 µM; 410,000 compounds, 4.5% hits; AID 1259415; in the data active = activity change below about -60%; inconclusive = no clear call, values can overlap the other calls; inactive = above about -39%
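Inhibition of viral replication was scored as loss of reporter luminescence in HFFs infected with HCMV-luciferase (MOI 1 PFU/cell) for 72 h; compounds tested at 2 doses, normalized to buffer and Salinomycin controls.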
Vaccinia Venus – vaccinia inhibition (Venus reporter) | Vaccinia virus Venus reporter expression, fluorescence | Potency, µM (top dose mostly 36.5 µM), actives largely listed as inhibitors | 330,000 compounds, 0.46% hits | AID 720580; calls by dose curve; tested in A549 cells; note: nearly all actives have a fitted effect of over 30% in size
MARV entry inh – blocks Marburg virus binding to or entry into cells; Marburg virus pseudotyped entry inhibition, cell reporter; Potency, µM (titrated, usually from 37.8 µM), most hits filed as inhibitors; 300,000 compounds, 1.8% hits; AID 540276; calls by dose curve; tested in HEK293 cells
VACV mCherry inh – inhibitors of vaccinia virus infection (mCherry reporter signal). Vaccinia virus mCherry reporter infection, fluorescence. Potency, µM (highest dose often 36.5 µM), actives largely listed as inhibitors. 310,000 compounds, 0.63% hits. AID 720579; calls by dose curve; tested in A549 cells; note: nearly all actives have a fitted effect of over 35% in size
A number is an active result; i = inactive; ? = inconclusive; nt = no result shown; ! = not active in a repeat; [ ] = remark or other dose. In the library only some 6.5% were active in any assay of this set; here they are far more common.

SMILES | LASV entry inh | FMDV inh | HCMV inh | Vaccinia Venus | MARV entry inh | VACV mCherry inh
c1ccc(N2CCN(c3ncnc4c3nc3n4CCCC3)CC2)cc1 | ? | 14µM | -68 | ? | nt | i
NC(=O)c1sc2nc3c(c(-c4ccc(Cl)cc4)c2c1N)CCCC3 | i | i | -61.2 | ? | ? | ?
COc1ccccc1-c1noc(-c2ccc(N3CCOCC3)c([N+](=O)[O-])c2)n1 | i | i | i | i | i | i
O=[N+]([O-])c1ccc(S(=O)(=O)CC(CN2CCCCC2)N2CCCCC2)cc1 (centres undefined) | 5.17µM | 17.8µM | i | nt | 4.61µM | nt
CCC(C)Sc1oc(-c2ccco2)nc1S(=O)(=O)c1ccc(C)cc1 (centres undefined) | i | i | i | i | 10µM | i
COc1ccc(-[n+]2c(-c3ccccc3)cc(-c3ccc(C)cc3)cc2-c2ccccc2)cc1 | ? | ? | -94 | ? | ? | ?
CCN(CC)c1ccc(-c2sc(Nc3ccccc3)n[n+]2-c2ccc(F)cc2)cc1 | nt | ? | i | ? | nt | i
Clc1ccc(C(c2ccc(Cl)cc2)n2cc[n+](CC(OCc3ccc(Cl)cc3Cl)c3ccc(Cl)cc3Cl)c2)cc1 (centres undefined) | nt | ? | -99 | 11µM | 13µM | ?
CCOC(=O)c1ccc(NC(=O)C2=C(C)C(=O)OC23CCN(C(C)C)CC3)cc1 | i | i | i | i | nt | i
COc1ccc(C(=O)Nc2nnc(SCC(=O)NCc3ccco3)s2)cc1OC | ? | i | i | i | i | i
NC(N)=N/N=C/c1c(Cl)cccc1Cl | ? | i | -73! | i | 11µM | i
Cc1c(N)cc[n+](CC(=O)c2ccccc2)c1C | i | i | -76 | i | i | i
C=C(c1ccc2nc(NC(=O)OC)[nH]c2c1)c1cccs1 | ? | i | -88.4 | ? | ? | ?
CC(=O)Nc1ccc2nc(SCCOc3ccccc3Cl)sc2c1 | i | i | -80.4 | i | ? | ?
CC1CN(C(=O)/C=C/c2ccccc2[N+](=O)[O-])CC(C)O1 (centres undefined) | i | i | ? | i | i | i
COC(=O)C(c1ccc(Br)cc1)(c1cn(C)c2ccccc12)C(Nc1ccccc1)c1ccccc1 (centres undefined) | nt | nt | -79 | nt | nt | nt
O=c1cc(COc2ccc(Cl)cc2Cl)nc2scc(-c3ccccc3)n12 | i | i | i | i | i | i
CC(C)NC(=O)c1cn(C2CCCN(C(=O)c3cc4ccccc4oc3=O)C2)nn1 (centres undefined) | nt | i | nt | i | nt | i
O=C(CCCCCn1c(=O)c2sccc2n(CC(=O)Nc2ccccc2F)c1=O)NCc1ccc2c(c1)OCO2 | i | i | i | i | i | i
CCCSc1nsc(NC(=O)CC)n1 | ? | i | i | i | 12.6µM | i
CCOc1ccc(C2CC(c3c(O)c4ccccc4oc3=O)=NN2c2ccccc2)cc1OC (centres undefined) | ? | i | -78 | i | i | ?
C=CC[C@@H](CC(=O)N[C@H](CO)Cc1ccccc1)C(=O)N[C@H](COC(=O)[C@@H](CC=C)CC(=O)OC(C)(C)C)Cc1c[nH]c2ccccc12 | nt | ? | i | 13µM | nt | 22µM
O=C(CN1CCN(S(=O)(=O)c2ccc(Cl)cc2)CC1)N1CCCC1 | i | i | i | i | ? | i
COc1ccc(N2CCN(CC(=O)Nc3ncc(C)s3)CC2)cc1 | nt | i | i | nt | nt | nt
CCCC(=O)N1CCN(c2ccc(NC(=O)c3cc4ccccc4o3)cc2)CC1 | i | 25µM | i | i | ? | nt
SMILES | LASV entry inh | FMDV inh | HCMV inh | Vaccinia Venus | MARV entry inh | VACV mCherry inh
COc1ccc(/C=C\C(=O)c2c(O)ccc3c(C)cc(=O)oc23)cc1OC | ? | 35µM | -94 | ? | ? | i
O=C(NS(=O)(=O)Oc1ccc(Cl)cc1)OC[C@@H]1CCCN2CCCC[C@H]12 | i | i | ? | i | i | i
CC(=O)N=c1scc(-c2ccccc2)n1-c1cccc(O)c1 | i | i | -92 | ? | ? | i
CNC(=O)N1c2ccccc2CCc2ccccc21 | nt | i | i | nt | nt | nt
CCCCNC(=O)N[C@H]1CC[C@@]23CCCN2C(=O)CCC[C@H]3[C@H]1C | nt | nt | i | nt | nt | nt
COc1cc(C2CC(=O)c3c([nH]c(C(=O)OCc4ccc(C)cc4)c3C)C2)cc(OC)c1OC (centres undefined) | i | 14µM | i | i[7.34 µM] | ? | ?
CC(C)COc1ccccc1C1CC(=O)Nc2cc3c(cc21)OCO3 (centres undefined) | i | ? | ? | ? | ? | ?
O=C(NCCCCN1CCN(c2cccc(Cl)c2Cl)CC1)c1ccc2c(c1)Cc1ccccc1-2 | nt | i | nt | nt | nt | nt
COCCNC(=O)C1CCCN(C(=O)c2cc(C)n(C(C)(C)C)n2)CC1 (centres undefined) | nt | i | i | i | nt | i
